HP1b chromo inh – HTS for Inhibitors of HP1-beta Chromodomain Interactions with Methylated Histone Tails | Chromobox protein homolog 1 (Homo sapiens), P83916 | AlphaScreen HP1-beta / biotin-H3K9me3 peptide binding | Potency, µM (highest dose often 114 µM), most hits filed as inhibitors | actives 0.56% (n = 390,000) | AID 540317, 2011; note: nearly all actives have a fitted effect of over 70% in size
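Compound inhibition of the preformed complex between 50 nM HP1-beta and 50 nM biotinylated H3K9me3 peptide was read by AlphaScreen. Buffer was PBS pH 7.4 with 0.01% Tween-20. Incubations ran 30 min at room temperature, with 10 ug/mL donor/acceptor beads.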
Sfp PPTase inh – qHTS Assay for Inhibitors of Bacillus subtilis Sfp phosphopantetheinyl transferase (PPTase) | 4'-phosphopantetheinyl transferase ffp (Bacillus subtilis), Q9F4F7 | Biochemical Sfp PPTase activity, qHTS | Potency, µM, most hits filed as inhibitors | actives 3.5% (n = 310,000);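 note: the enzyme is Sfp with the accession as filed and its product quenches rhodamine fluorescence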
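Step 1, compound plus 15 nM Sfp-PPTase, 15 min, room temperature. Step 2, add rhodamine-CoA (5 uM) and BHQ-2-YbbR (12.5 uM). Step 3, read 525/598 nm fluorescence at 0 and 30 min.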
JMJD2A Tudor inh – qHTS Assay for Inhibitors of JMJD2A-Tudor Domain; Potency, µM (highest dose often 114 µM), hits mostly inhibitors; actives 4.4% (n = 390,000); Lysine-specific demethylase 4A (Homo sapiens), O75164; AlphaScreen JMJD2A-Tudor / H3K4me3 peptide binding; note: nearly all actives have a fitted effect of over 50% in size
L3MBTL1 inh – qHTS Assay for the Inhibitors of L3MBTL1; Potency, µM (titrated, usually from 57.1 µM), hits mostly inhibitors; actives 0.66% (n = 230,000); AID 485360, 2010; AlphaScreen L3MBTL1–H3K9me1 peptide binding; note: nearly all actives have a fitted effect of over 60% in size
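L3MBTL1 (50 nM) pre-complexed 30 min with biotinylated H3(1-15)K9me1 peptide (75 nM), then compounds added for 30 min at room temperature; AlphaScreen streptavidin donor/nickel chelate acceptor beads (10 ug/mL final) read after 30 min dark incubation.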
G9a inh – qHTS Assay for Inhibitors of Histone Lysine Methyltransferase G9a. Histone-lysine N-methyltransferase EHMT2 (Homo sapiens), Q96KQ7. G9a H3K9 monomethylation, AlphaScreen, 2 h. Potency, µM (highest dose often 102 µM), actives largely listed as inhibitors. actives 8.8% (n = 350,000). AID 504332, 2011; note: nearly all actives have a fitted effect of over 75% in size
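Chemiluminescent proximity detection of H3K9 monomethylation, read after 10 min bead incubation in the dark. Reaction: 20 nM G9a, 500 nM biotin-H3K9 peptide, 20 uM SAM cofactor, 2 h, room temperature, following 15 min enzyme-compound preincubation.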
BAZ2B block – qHTS Assay for Inhibitors of BAZ2B. AlphaScreen BAZ2B-H3K14Ac peptide displacement. Bromodomain adjacent to zinc finger domain protein 2B (Homo sapiens), Q9UIF8. actives 4.4% (n = 360,000). Potency, µM (doses to about 114 µM), hits mostly inhibitors; note: nearly all actives have a fitted effect of over 60% in size
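BAZ2B (50 nM) with biotin-H3(5-23)K14Ac peptide (50 nM) in PBS pH 7.4, 0.01% Tween-20, preformed 30 min, then compound 30 min at room temperature; top concentration 110uM. AlphaScreen streptavidin donor/nickel chelate acceptor beads (10 ug/mL final), 20 min dark, signal read.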
A number is an active result; – = inactive; ? = inconclusive; · = no result given; ! = a repeat was not active; [ ] = dose if it differs, or a comment. Sampled rows, rich in hits. Any-hit rate of the full collection: about 12%. Calls come from the whole dose curve; as a rule, active = well fitted curve in the direction sought with a large enough effect; inconclusive = small, poorly fitted or top-dose-only effect, or another doubt; inactive = no such curve, though single readings can be large; an effect the other way counts as inactive or inconclusive.

SMILES | HP1b chromo inh | Sfp PPTase inh | JMJD2A Tudor inh | L3MBTL1 inh | G9a inh | BAZ2B block
CN(C)S(=O)(=O)c1ccc(/C(O)=C2/C(=O)C(=O)N(Cc3cccnc3)C2c2ccco2)cc1 (stereo unspecified) | – | – | ? | ? | ? | ?
COc1cc2[nH]c(=S)n(Cc3ccco3)c(=O)c2cc1OC | – | – | – | · | 3.5µM | –
CC1=C(/C=C/C(C)=C/C=C/C(C)=C/C(=O)Nc2ccc(O)cc2)C(C)(C)CCC1 | ? | – | 50.1µM | – | 12.6µM! | –
Cc1ccc2nc(C(=O)O)c(C(=O)O)nc2c1 | – | – | 40µM | · | 35µM | ?
Cc1cccc(C)c1NC(=O)COC(=O)c1cc[n+]([O-])cc1 | – | · | – | – | –[0.501 µM] | –
CCOC(=O)C1CCN(S(=O)(=O)c2cc(C(=O)OC)n(C)c2)CC1 | – | – | – | – | · | –
CN1CCN(C(c2ccc(Br)cc2)c2cc(Cl)c3cccnc3c2O)CC1 (stereo unspecified) | ? | 50µM | 50µM | · | 7.9µM | 45µM
N#C/C(=C\c1ccc(O)c([N+](=O)[O-])c1)c1nc2ccccc2s1 | ? | – | 20µM | – | 4µM | 25µM
CN1CCN(CCCNC(=O)c2cnn(-c3ccccc3)c2-n2cccc2)CC1 | – | · | – | · | – | –
Cc1nc(N2CCCC2)c2c(C(=O)N3CCN(c4cc(Cl)ccc4C)CC3)c(C)oc2n1 | – | · | – | · | ? | –
CC(=O)N1CCN(c2ccc(NCc3ccc(Br)o3)cc2)CC1 | – | · | ? | – | –[0.501 µM] | ?
Oc1ccc(Nc2nc(-c3ccc(O)cc3)cs2)cc1 | ? | – | ? | – | ? | 28.2µM
CC(=O)N1CCN(C(=S)Nc2cc(S(=O)(=O)N3CCOCC3)ccc2Cl)CC1 | – | – | – | – | – | ·
COc1ccccc1N1C(=O)CC(Sc2ncccc2C(=O)O)C1=O (stereo unspecified) | – | – | – | – | ? | –
O=C(NCc1ccco1)c1cccc(Br)c1 | – | 71µM | – | –[2.29 µM] | –[0.501 µM] | ?
CCCCCCCN[C@H]1CCC[C@@H]1CCCCCCC(=O)O | · | – | · | · | · | ·
CCC1CCc2nc3sc(C(=O)Nc4ccc(C)cc4C)c(N)c3cc2C1 (stereo unspecified) | – | · | – | · | – | –
NC(=S)n1[nH]c(-c2ccc([N+](=O)[O-])cc2)c(N=Nc2ccc(Cl)cc2)c1=O | – | – | 63.1µM | ? | 44.7µM | 5.62µM
CC(=O)OC1=C(C#N)Cn2ccc3cccc1c32 | · | – | · | – | 11µM | –
O=C(NC(=S)Nc1ccccc1O)c1cncc(Br)c1 | – | · | – | · | · | ·
Cc1ccc(C(=O)Nc2ccc(N3CCCC3)cc2)c(C)c1 | ? | – | 50µM | – | · | ?
CN1CCN(c2ncnc3c2c(-c2ccccc2)cn3-c2ccc(F)cc2)CC1 | – | – | ? | · | 44.7µM | ?
Cc1cc(Cl)ccc1OCC(=O)NNC(=O)CCOc1ccccc1 | – | · | – | – | –[2.33 µM] | –
Cc1cccc(C2c3[nH]c4ccccc4c3CCN2C(=O)c2cc3c([nH]c2=O)CCCC3)n1 (stereo unspecified) | – | – | ? | – | –[12.7 µM] | 44.7µM
Clc1ccc(-c2nnc(SCc3nc4ccccc4[nH]3)o2)c(Cl)c1 | – | – | – | – | 8.91µM | –
SMILES | HP1b chromo inh | Sfp PPTase inh | JMJD2A Tudor inh | L3MBTL1 inh | G9a inh | BAZ2B block
CCn1cc(CCC(=O)O)c(C)n1 | – | – | – | – | 45µM | –
c1ccc2c(N3CCCCC3)ncnc2c1 | – | – | – | · | –[12.7 µM] | –
N#Cc1nc(Nc2cccc3ccccc23)nc(NC2CCCC2)n1 | · | · | – | · | · | ·
O=C(COc1ccccc1/C=C1\SC(=O)NC1=O)Nc1ccccc1 | – | – | – | · | – | ·
CNS(=O)(=O)c1cc(C(=O)O)ccc1OC | – | – | 12.6µM | – | – | –
CCC1N=C(SC)NC(C)=C1C(=O)c1ccccc1 (stereo unspecified) | – | – | – | · | 4µM | –
CCc1cccc(CC)c1-n1c(-c2cccnc2)n[nH]c1=S | – | – | ? | – | ? | –
Cc1sc(-n2cccc2)c(C(C)NC(=O)Nc2ccccc2Cl)c1C (stereo unspecified) | – | · | ? | · | – | –
CC(=O)N1CCc2c(sc3c2c(=O)n(CCc2ccccc2)c(=O)n3Cc2ccc(Cl)cc2)C1 | – | · | – | · | ? | –
COc1ccc(Cl)cc1N(CC(=O)NCCSc1ccccn1)S(=O)(=O)c1ccccc1 | – | – | – | · | – | –
Cc1c(C(=O)N2CCOCC2)sc(NC(=O)C(C)C)c1C#N | – | – | – | · | – | –
CC(NC(=O)Cn1cc([N+](=O)[O-])cn1)c1ccc(C(C)(C)C)cc1 (stereo unspecified) | – | · | – | · | · | ·
O=[N+]([O-])c1cc(Cl)ccc1Nc1nc(Nc2ccc(Cl)cc2[N+](=O)[O-])nc(N2CCOCC2)n1 | – | · | – | · | · | ·
COc1ccccc1CNC(=O)CN1NS(=O)(=O)c2ccccc2C1=O | – | · | – | – | · | ·
CC(=C/c1ccccc1)/C=N/n1c(-c2ccncc2)n[nH]c1=S | ? | – | 10µM | –[11.4 µM] | – | ?
CCOc1ccc(Br)cc1/C=N/O | – | – | – | · | – | –
N[C@@H]1C(O)OC(CO)C(O)C1O (stereo partly specified) | · | – | · | · | –[2.33 µM] | ·
O=C(c1cc(-c2ccc(Cl)cc2)on1)N1CCCCCC1 | – | – | 25.1µM | · | – | –
CCN(CC)CCCN(C(=O)c1ccc(Br)cc1)c1nc(-c2ccc(OC)cc2)cs1 | ? | – | 56µM | – | · | 50µM
CCCc1nnc(NC(=O)C2CC(=O)N(CCc3ccc(F)cc3)C2)s1 (stereo unspecified) | – | – | – | · | ? | –
COc1ccc(-c2nnc(SCC(=O)Nc3ccccc3)n2C)cc1 | – | – | – | – | – | –
Cc1[nH]c2ccccc2c1C(c1ccccn1)N1CCC(C(N)=O)CC1 (stereo unspecified) | – | 63µM | ? | – | 1.6µM | ·
CCCC(NC(=O)c1ccc(Br)o1)c1nc2ccccc2[nH]1 (stereo unspecified) | – | · | – | – | · | ·
O=C(NCCc1ccccc1)/C(=C\c1ccc([N+](=O)[O-])cc1)NC(=O)c1ccco1 | – | – | – | · | 40µM | –
Cc1ccc(-c2nc3ccccn3c2C=O)cc1 | – | – | – | – | · | –
CC(=O)NC(=S)NNC(=O)CCc1ccccc1 | – | ? | ? | – | 8.9µM | –

Compound activity: PubChem BioAssay, National Center for Advancing Translational Sciences (NCATS)
